Sampled rows, rich in hits. Any-hit rate of the full collection: about 2.9%.
MEKK2 mut-MEK5 = signal of MEK5 binding to mutant human MEKK2 PB1 domain; bead flow cytometry, Alexa488-MEK5 binding to MEKK2 mutant; actives 0.35% (n = 290,000); percent response, % at 10 µM; AID 1530; in the data active means percent response above about 24%, passing the limit was not always enough
DNA FID counter = counter-screen for HCV NS3 helicase inhibitors: DNA intercalator displacement; actives 0.17% (n = 290,000); DNA fluorescent intercalator displacement, fluorescence; inhibition, % at 7.9 µM; in the data active means inhibition above about 37%;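 further: 0% = vehicle and 100% = reference compound; higher means more ethidium bromide displaced from hairpin DNA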
MEKK3 PB1 HTS = raises or lowers MEK5 binding to the human MEKK3 PB1 domain | Q99759 | bead-based flow cytometry, Alexa488-MEK5 binding to MEKK3; actives lie on both sides; 0 = blocked by unlabeled MEK5, 100 = vehicle | binding response (% of control), % at 10 µM | actives 1.4% (n = 290,000) | AID 1529;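 active means binding response more than 3 SD above or below the average of its plate-row segment, actives on both sides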;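 further: Alexa488 bead fluorescence after subtracting the streptavidin-only scavenger bead signal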
MEKK2wt PB1 HTS = raises or lowers MEK5 binding to wildtype human MEKK2 PB1 domain | bead flow cytometry, Alexa488-MEK5 binding to MEKK2 WT; actives lie on both sides | binding response (% of control), % at 10 µM | actives 1.1% (n = 290,000) | AID 1531; in the data active means binding response below about 67% or above about 130%
dFosB activator = activators of mouse delta FosB homodimer; AID 493131; P13346; activation, % at 25 µM; actives 0.99% (n = 340,000); purified delta FosB, TAMRA-CDK5 oligo fluorescence polarization; percent of positive-control signal above neutral wells;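 active means mean activation above about 17%, with every replicate also reaching it, limit read from the data, passing the limit was not always enough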
Target sequence (P13346 whole entry, looked up): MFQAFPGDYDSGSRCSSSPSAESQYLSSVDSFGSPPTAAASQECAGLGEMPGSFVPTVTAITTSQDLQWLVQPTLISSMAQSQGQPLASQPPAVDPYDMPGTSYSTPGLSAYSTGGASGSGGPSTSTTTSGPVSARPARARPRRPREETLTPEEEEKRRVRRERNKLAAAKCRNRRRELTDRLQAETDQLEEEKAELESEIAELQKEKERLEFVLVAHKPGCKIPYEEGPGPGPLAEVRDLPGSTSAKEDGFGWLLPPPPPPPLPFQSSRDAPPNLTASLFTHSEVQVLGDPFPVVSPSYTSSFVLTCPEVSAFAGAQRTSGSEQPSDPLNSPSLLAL
MEKK2wt confirm = raises or lowers MEK5 binding to wildtype human MEKK2, retest | shares compounds with MEKK3 PB1 HTS | bead flow cytometry, Alexa488-MEK5 binding to MEKK2 WT; actives lie on both sides | binding response (% of control), % at 10 µM | actives 2.4% (n = 5,900) | AID 1892; in the data active means binding response below about 16% or above about 210%; inactive means in between
MEKK2mut-MEK5 = signal of MEK5 binding to mutant human MEKK2, retest; bead flow cytometry, Alexa488-MEK5 binding to MEKK2 mutant; shares compounds with MEKK3 PB1 HTS; actives 2% (n = 5,900); percent response, % at 10 µM; AID 1893; in the data active means percent response mostly above about 71%, no sharp cut-off; inactive means mostly below about 38%;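 further: higher means compound restores mutant binding toward wildtype level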
MEKK3-MEK5 inh = MEKK3-MEK5 PB1 inhibition, single concentration confirmation; shares compounds with MEKK3 PB1 HTS; bead flow cytometry, Alexa488-MEK5 binding to MEKK3; active compounds read low; binding response (% of control), % at 10 µM; actives 1.8% (n = 5,900);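 active means binding response below 72% of control, or above a set upper limit, though filed actives all read lower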;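 further: 100% = DMSO only wells and 0% = binding blocked by excess unlabeled MEK5; lower values mean stronger disruption of MEK5 binding to MEKK3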
* = called active by the depositor; · = no result given; [ ] = another dose, or the depositor's remark.

SMILES	MEKK2 mut-MEK5	DNA FID counter	MEKK3 PB1 HTS	MEKK2wt PB1 HTS	dFosB activator	MEKK2wt confirm	MEKK2mut-MEK5	MEKK3-MEK5 inh
N#CC(C#N)=c1ccc2c(c1)N1C(c3ccccc3)=CC(c3ccccc3)C3CCCCC31N=2 (configuration not stated)	-33.0	-0.2	27.0*[inhibitor]	91.0	0.9	45.0	-28.0	61.0*
O=C(O)CNC(=S)N(Cc1ccccc1Cl)C1CCCCC1	-14.0	-45.9	48.0*[inhibitor]	63.0	-2.5	87.0	-11.0	85.0
O=C(O)c1cnn(-c2ccccc2)c1C(F)(F)F	-6.0	1.9	96.0	96.0	-8.0	·	·	·
Cc1ccc(NC(=O)Cn2nnc(C(=O)NCc3cccs3)c2N)cc1Cl	4.0	-12.1	104.0	104.0	12.0	·	·	·
Cc1ccccc1NC(=O)CN1C(=O)NC2(CCc3ccccc32)C1=O (configuration not stated)	·	·	·	·	-2.1	·	·	·
CCC(=O)N(C)CCc1cc2c(c(OC)c1/C=N/Nc1ccc(C(=O)O)cc1)OCO2	30.0	-23.0	132.0*	119.0	-0.4	107.0	11.0	107.0
Cc1ccc(C(=O)C2(C)C3c4cc(Br)ccc4OC(=O)C32C(=O)c2ccco2)cc1 (configuration not stated)	-42.0	-29.5	24.0*[inhibitor]	39.0*[inhibitor]	0.1	96.0	-6.0	96.0
CCCCn1c(O)c(/C=C/C=C/C=Nc2ccccc2)sc1=S	-29.0	-15.0	21.0*[inhibitor]	-5.0*	-3.1	22.0	-27.0	35.0*
Cc1occc1-c1nnc(SCC(=O)c2c[nH]c3ccccc23)n1C	2.0	-17.4	106.0	102.0	-5.0	·	·	·
COc1ccc(C2c3ccc4ccccc4c3Oc3ncn(CCN4CCOCC4)c(=N)c32)cc1OC (configuration not stated)	15.0	7.2	98.0	115.0	-28.3	·	·	·
CC1CC(C)CN(CC(O)COc2ccc3c(c2)CCC3)C1 (configuration not stated)	1.0	19.5	152.0*	110.0	-3.7	97.0	-3.0	98.0
CCCOc1ccc(NC(=O)CC2C(=O)N(CC)C(=S)N2CCNC(C)=O)cc1 (configuration not stated)	-4.0	-6.7	88.0	91.0	1.1	·	·	·
CCOc1ccc(C2c3cc(OC)c(OC)cc3CC(=O)N2c2ccc(OC)cc2)cc1 (configuration not stated)	5.0	-44.4	101.0	101.0	-5.1	·	·	·
CCOc1ccc(CCNC(=O)CCCn2c(=O)c3cccn3c3cccnc32)cc1OCC	3.0	-46.9	99.0	103.0	-2.2	·	·	·
CCN(CC)S(=O)(=O)c1ccc(NS(=O)(=O)c2ccc(O)c([N+](=O)[O-])c2)cc1	0.0	-9.2	144.0*	109.0	-1.5	98.0	-4.0	99.0
CC1CCN(CCOCCOc2ccc(Cl)cc2Br)CC1	21.0	15.9	106.0	147.0*	2.6	158.0	28.0	110.0
COc1ccc(/C=C(/NC(=O)/C=C/c2ccccc2)C(=O)N2CCOCC2)cc1	1.0	-29.9	149.0*	108.0	-2.1	108.0	7.0	106.0
COc1ccccc1C(CCNCc1ccc(N(C)C)cc1)c1ccc(OC(C)C)cc1 (configuration not stated)	61.0*	22.8	117.0	229.0*	6.1	160.0	30.0	107.0
CCN(CCNCC(O)COc1ccccc1C(C)C)c1cccc(C)c1 (configuration not stated)	44.0*	32.1	109.0	174.0*	2.5	169.0	29.0	95.0
Fc1ccc(CSc2nnc(-c3ccco3)o2)cc1	-57.0	-12.6	1.0*[inhibitor]	85.0	-9.3	97.0	-8.0	95.0
O=C(COC(=O)C1CC(=O)N(Cc2ccccc2)C1)Nc1ccccc1F (configuration not stated)	-7.0	-9.6	91.0	95.0	1.8	·	·	·
Cc1cc(NC(=O)CCC(=O)N(CC(=O)NCC2CCCO2)c2ccc(F)c(Cl)c2)no1 (configuration not stated)	-4.0	-36.8	101.0	98.0	-6.2	·	·	·
COc1cc2nc(=S)n3[nH]c(CCn4c(C)nc5ccccc54)nc3c2cc1OC	6.0	-5.2	104.0	106.0	-3.6	·	·	·
CCOC(=O)c1c(C)n(C)c2cc(-c3ccc(C)cc3)c(O)cc12	0.0	-6.3	131.0*	105.0	-2.5	103.0	1.0	103.0
CC1CCN(CCCNC(=O)C2CCC(CNS(=O)(=O)c3ccccc3)CC2)CC1 (configuration not stated)	1.0	4.3	101.0	107.0	-7.1	·	·	·
SMILES	MEKK2 mut-MEK5	DNA FID counter	MEKK3 PB1 HTS	MEKK2wt PB1 HTS	dFosB activator	MEKK2wt confirm	MEKK2mut-MEK5	MEKK3-MEK5 inh
CC(=O)Nc1nnc(-c2ccccn2)o1	0.0	-0.3	134.0*	103.0	-2.0	100.0	8.0	99.0
O=C(O)COc1ccccc1/C=N/NC(=O)CSc1nnc(SCc2ccc(Cl)cc2)s1	29.0	-29.9	130.0*	114.0	-0.8	105.0	3.0	111.0
CC(C)Cc1ccc(CN2CCC(n3nccc3NC(=O)C3CCCC3)CC2)cc1	6.0	18.9	104.0	119.0	-4.1	·	·	·
CCOc1cccc2sc(N(CCCN(C)C)C(=O)c3ccc(S(=O)(=O)N(C)c4ccccc4)cc3)nc12	-6.0	9.3	105.0	127.0	-5.7	·	·	·
CC1(C)CC(=O)C(C=NCCN2CCN(C3CC(=O)N(c4ccc(Br)cc4)C3=O)CC2)=C(O)C1 (configuration not stated)	-13.0	-33.1	91.0	88.0	-9.1	·	·	·
COc1ccc(CN(C2CCCCC2C)S(=O)(=O)c2ccc(S(=O)(=O)N(C)C)cc2)cc1OC (configuration not stated)	0.0	-33.5	137.0*	98.0	4.0	99.0	8.0	104.0
CC(=O)NCCC(=O)Nc1cc(S(=O)(=O)N2CCOCC2)ccc1Oc1ccc(F)cc1	·	·	·	·	2.9	·	·	·
COc1cc(NC(=O)COC(=O)c2ccc(C)c(S(=O)(=O)N3CCCCC3)c2)c(C)cc1[N+](=O)[O-]	0.0	-9.0	146.0*	108.0	-9.0	105.0	1.0	102.0
CCOc1cc(/C=C(\C#N)C(=O)Nc2ccccc2[N+](=O)[O-])ccc1OCc1cccc2ccccc12	-1.0	-7.4	104.0	99.0	·	·	·	·
O=C(CCN1C(=O)C2C3CCC(C3)C2C1=O)Nc1ccccc1C(F)(F)F (configuration not stated)	-6.0	-3.7	89.0	95.0	-0.2	·	·	·
C=CCNc1oc(COc2ccc(C)cc2)nc1C#N	-3.0	-8.7	92.0	93.0	-11.3	·	·	·
COc1ccc(CN(C(=O)/C=C/c2ccco2)C2CCS(=O)(=O)C2)cc1OC (configuration not stated)	4.0	-43.6	102.0	100.0	-7.2	·	·	·
O=C(NCc1ccc(Cl)cc1)c1cc(S(=O)(=O)N2CCCCC2)c[nH]1	2.0	-48.2	97.0	97.0	-6.0	·	·	·
CCOC(=O)/C(=C\c1ccccc1)NC(=O)c1ccccc1	-3.0	-2.1	86.0	88.0	-15.4	·	·	·
CCN1CCN(Cc2ccc(NC(=O)c3ccc(C)c(/C=C/c4cnc(Nc5cc(N6CCNCC6)nc(C)n5)cn4)c3)cc2C(F)(F)F)CC1	205.0*	15.4	114.0	401.0*	-255.7	280.0*	169.0*	118.0

Screens (PubChem BioAssay)
